PubChem BioAssay
Values without a mark were called inactive. The rule behind the calls is not given here.

Biological target: Pantothenate synthetase (Mycobacterium tuberculosis (strain ATCC 25618 / H37Rv)) (UniProt P9WIL5)
Assay: Recombinant Mtb pantothenate synthetase (PanC) inhibitors, coupled enzyme, confirmatory (AID 375);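 note: 0% = full reaction with vehicle and 100% = no enzyme background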
Conditions: coupled enzyme assay; at 10 µM, hits give high values

Chain of Pantothenate synthetase (Mycobacterium tuberculosis (strain ATCC 25618 / H37Rv)) (P9WIL5 whole entry, looked up): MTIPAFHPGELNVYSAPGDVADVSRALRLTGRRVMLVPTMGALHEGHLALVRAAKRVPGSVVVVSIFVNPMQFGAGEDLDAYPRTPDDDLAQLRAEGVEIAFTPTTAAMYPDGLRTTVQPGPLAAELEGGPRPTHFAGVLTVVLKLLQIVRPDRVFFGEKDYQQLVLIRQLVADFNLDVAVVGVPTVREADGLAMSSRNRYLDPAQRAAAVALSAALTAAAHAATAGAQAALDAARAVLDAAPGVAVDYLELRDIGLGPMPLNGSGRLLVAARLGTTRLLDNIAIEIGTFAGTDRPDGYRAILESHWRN

| SMILES | inhibition [%] |
| --- | --- |
| COCCOC(=O)C1=C(C)Nc2ncnn2C1c1ccc(F)cc1 (configuration not stated) | 0 |
| CCOC(=O)C1=C[C@]2(CC)CCCN3CCc4c(n1c1ccccc41)[C@@H]32 | 4 |
| CCCNS(=O)(=O)c1ccc(OCC(=O)NCc2ccc3c(c2)OCO3)cc1 | 2 |
| Cc1cccc(-n2ncc3c(NCc4cccs4)ncnc32)c1 | 0 |
| COc1ccccc1Oc1coc2c(CN3CCN(C)CC3)c(O)ccc2c1=O | 0 |
| Cc1ccc(C)n1-c1ccc(N2CCOCC2)cc1 | 0 |
| CCOC(=O)c1ccccc1NC(=O)CSc1nccn1C | 0 |
| CC(=O)Nc1c(C(=O)C2CC2)oc2ccccc12 | 3 |
| Cn1c2c(c(=O)n(C)c1=O)C(NC(=O)C(C)(C)C)(C(F)(F)F)C(=O)N2 (configuration not stated) | 0 |
| CC(C)(C)OC(=O)N1CC(O)CC1C(=O)OCC(=O)c1ccc(Cl)cc1 (configuration not stated) | 0 |
| COCCn1c(SCc2csc(-c3ccccc3)n2)nc2ccccc21 | 5 |
| Cc1nn(Cc2ccc(C(=O)NC3CCCCC3)o2)c(C)c1Br | 2 |
| O=C(c1ccccc1)c1coc2ccc(O)c(CN3CCOCC3)c12 | 4 |
| COCCN(CC(=O)Nc1ccccc1C)S(=O)(=O)c1ccc(S(=O)(=O)N2CCCC2)cc1 | 0 |
| CC1CCCCN1CCNC(=O)c1ccc2c(=O)n(CCc3ccccc3)c(=O)[nH]c2c1 (configuration not stated) | 0 |
| CC(C)CC(c1nnnn1C1CCCC1)N1CCN(c2ccccc2F)CC1 (configuration not stated) | 0 |
| Cc1cc(C)cc(C(=O)N2CCC(C(N)=O)CC2)c1 | 0 |
